According to PubChem BioAssay (NCATS):
Records with an inconclusive call do not appear. Activity calls are given as the source filed them. Calls follow the shape of the dose curve; as a rule, active = well fitted curve in the direction sought with a large enough effect; inconclusive = small, poorly fitted or top-dose-only effect, or another doubt; inactive = no such curve, though single readings can be large; an effect the other way counts as inactive or inconclusive.

How the values were obtained:
[1] = target: Calcium and integrin-binding protein 1 (Homo sapiens) (UniProt Q99828); test: Primary qHTS for Identification of Calcium Integrin Binding Protein 1 (CIB1) Competitor (AID 1508620);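 also: GST tagged CIB1 binding a fluorescein labelled alphaIIb integrin peptide tracer; top concentration of the series differs between compounds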
In short: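 Fluorescence polarization competition: GST-tagged CIB1 (1 uM final) preincubated with compound 15 min at room temperature, then FITC-labelled alphaIIb peptide (100 nM final) added. After 15 min at room temperature, polarization read at Ex 480/Em 540.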

[2] = Primary qHTS for inhibitors of nuclear receptor binding SET domain protein 2 (NSD2) in an isogenic RCH-ACV NSD2 p.E1099K mutant (9B) (AID 1645876); also: nearly all actives have a fitted effect of over 70% in size
[3] = Primary qHTS for inhibitors of nuclear receptor binding SET domain protein 2 (NSD2) in an RCH-ACV wild type WT cells (2C) (AID 1645877); also: nearly all actives have a fitted effect of over 70% in size
% is scaled to controls: 0 for no effect and ±100 for the full control effect.

Sequence of Calcium and integrin-binding protein 1 (Homo sapiens) (Q99828 whole entry, looked up): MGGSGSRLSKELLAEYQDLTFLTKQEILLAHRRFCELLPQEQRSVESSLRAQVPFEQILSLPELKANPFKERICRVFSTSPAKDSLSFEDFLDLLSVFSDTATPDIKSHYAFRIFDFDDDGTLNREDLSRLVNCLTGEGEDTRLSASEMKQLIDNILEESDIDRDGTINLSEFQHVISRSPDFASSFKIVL

CC/C=C\[C@H](O)[C@H](O)C1=C(C)C(=O)[C@]2(O1)C(=O)N[C@@](O)(C(=O)c1ccccc1)[C@@H]2O
inactive: Potency [1] | Potency [2] | Potency [3]

C=C1CCC2[C@](C)(CCC[C@]2(C)C(=O)O)[C@H]1CC/C(C)=C/C(=O)OC (some centres not stated)
inactive: Potency [1] | Potency [2] | Potency [3]

COc1c2cc(c(O[C@@H]3O[C@H](CO)[C@@H](O)[C@H](O)[C@H]3O)c1OC)CCCCC(O)CCc1ccc(O)c-2c1 (some centres not stated)
inactive: Potency [1] | Potency [2] | Potency [3]

CC(C)C(O)(CO)CCO[C@@H]1O[C@H](CO[C@H]2OC[C@](O)(CO)[C@H]2O)[C@@H](O)[C@H](O)[C@H]1O (some centres not stated)
inactive: Potency [1] | Potency [2] | Potency [3]

CC[C@H](C)[C@H](NC(=O)[C@H](Cc1ccc(O)cc1)NC(=O)[C@@H](N)C(C)C)C(=O)N[C@@H](Cc1cnc[nH]1)C(=O)N1CCC[C@H]1C(=O)N[C@@H](Cc1ccccc1)C(=O)O
inactive: activity change, negative = inhibition [1] 2.56% [at 12.4 µM] | outcome [2] inactive [at 4.96 µM] | activity change, negative = cell killing [3] 2.6% [at 4.96 µM]

C=C1C(=O)O[C@@H]2CC(C)=C([C@@H](C)CCCOC(C)=O)[C@@H](O)[C@H]12
inactive: Potency [1] | Potency [2] | Potency [3]

CC(C)(CC(=O)N1CCCC1)NCC(=O)N1C[C@@H](F)C[C@H]1C#N
inactive: Potency [1] | Potency [2] | Potency [3]

C/C=C/C=C/C=C/C(=O)N(C)C(C(=O)NC(C)C(=O)N1CCCC1C(N)=O)C(C)C (configuration not stated)
inactive: Potency [1] | Potency [2] | Potency [3]

CC(C)C[C@H](NC(=O)[C@@H]1O[C@H]1C(=O)O)C(=O)NCCCCN=C(N)N
inactive: Potency [1] | Potency [2] | Potency [3]

CC(=O)OC1C(O)C(C)(O)C(/C=C/C(=O)O)C2(C)CCCC(C)(C)C12 (configuration not stated)
inactive: Potency [1] | Potency [2] | Potency [3]

C/C=C(/C)C(=O)O[C@H]1C[C@]2(C)O[C@@H]2[C@@H](OC(C)=O)[C@@]2(C)CC[C@@](O)(C(C)C)[C@H]12
inactive: Potency [1] | Potency [2] | Potency [3]

CC(C)=CC[C@H]1O[C@]2(O)C([C@H]3CCC4[C@@]5(C)CC[C@H](O[C@@H]6O[C@H](CO)[C@H](O)[C@H](O[C@@H]7O[C@H](CO)[C@@H](O)[C@H](O)[C@H]7O)[C@H]6O[C@@H]6O[C@@H](C)[C@H](O)[C@@H](O)[C@H]6O)C(C)(C)C5CC[C@@]4(C)[C@]3(C)[C@H]2O)[C@@]1(C)O (some centres not stated)
inactive: Potency [1] | activity change, negative = viability loss [2] -8.31% [at 9.23 µM] | activity change, negative = cell killing [3] -7.27% [at 9.23 µM]

CC(=O)OC/C(=C/C(=O)O)CC[C@@H]1C(C)=CC(=O)[C@@H]2C(C)(C)CCC[C@@]12C
inactive: Potency [1] | Potency [2] | Potency [3]

CC1(C)C=Cc2c(ccc3c2[N+]([O-])=C2C3(O)CC34NC(=O)C5(CCCN5C3=O)CC4C2(C)C)O1 (configuration not stated)
inactive: Potency [1] | Potency [2] | Potency [3]

COC(=O)C1=COC(O[C@@H]2O[C@H](CO)[C@@H](O)[C@H](O)[C@H]2O)C2C(C)C(=O)CC12 (some centres not stated)
inactive: Potency [1] | Potency [2] | Potency [3]

COc1ccc(/C=C/C(=O)O[C@@H]2[C@@H](O[C@@H]3O[C@H](CO)[C@@H](O)[C@H](O)[C@H]3O)[C@@H](O)[C@H](O[C@H]3C4C=CO[C@@H](O[C@@H]5O[C@H](CO)[C@@H](O)[C@H](O)[C@H]5O)C4[C@@]4(CO)O[C@@H]34)O[C@H]2C)cc1 (some centres not stated)
inactive: Potency [1] | activity change, negative = viability loss [2] -15.4% [at 9.23 µM] | activity change, negative = cell killing [3] -20.7% [at 9.23 µM]

COC(=O)C1=CO[C@@H](O[C@@H]2O[C@H](CO)[C@@H](O)[C@H](O)[C@H]2O)[C@@H]2[C@@H](C(=O)O)CC[C@H]12
inactive: Potency [1] | Potency [2] | Potency [3]

C[C@@H]1[C@H](O)[C@@H]2OC(=O)C3=C2[C@H](CCC3)[C@@]12C[C@@H](c1ccoc1)OC2=O
inactive: Potency [1] | Potency [2] | Potency [3]

COc1ccc(OC2OC(CO[C@@H]3O[C@@H](C)[C@H](O)[C@@H](O)[C@H]3O)C(O)C(O)C2O)cc1OC (some centres not stated)
inactive: Potency [1] | Potency [2] | Potency [3]

Cn1cc(Nc2cnccc2C(=O)O)c2cccnc21
inactive: Potency [1] | Potency [2] | Potency [3]

O=C(OCC1=C[C@@H](O)[C@@H]2C=CO[C@@H](O[C@@H]3O[C@H](CO)[C@@H](O)[C@H](O)[C@H]3O)[C@H]12)c1ccc(O)cc1
inactive: Potency [1] | Potency [2] | Potency [3]

CC(C)=CCC(O)[C@](C)(O)C1[C@H](O)C[C@@]2(C)C3CC=C4C(C[C@H](O)[C@@H](O[C@@H]5O[C@H](CO)[C@@H](O)[C@H](O)[C@H]5O)C4(C)C)[C@]3(C)C(=O)C[C@]12C (some centres not stated)
inactive: Potency [1] | Potency [2] | Potency [3]

C=C1C2CCC3CC2(CC(O)C2(O)C1CC(OC1OC(CO)C(O)C(O)C1O)C2(C)C)CC3(C)O (configuration not stated)
inactive: Potency [1] | Potency [2] | Potency [3]

CC(=O)O[C@@H]1[C@@H](O)[C@H](C)O[C@@H](O[C@H]2[C@@H]3C=CO[C@@H](O[C@@H]4O[C@H](CO)[C@@H](O)[C@H](O)[C@H]4OC(C)=O)[C@@H]3[C@@]3(CO)O[C@@H]23)[C@@H]1OC(=O)/C=C/c1ccc(O)cc1
inactive: Potency [1] | Potency [2] | Potency [3]

CC[C@H]1OC(=O)[C@H](C)[C@@H](O[C@H]2C[C@@](C)(OC)[C@@H](O)[C@H](C)O2)C(C)[C@@H](O[C@@H]2O[C@H](C)C[C@H](N(C)C)[C@H]2O)[C@](C)(O)C[C@@H](C)CN(C)[C@H](C)[C@@H](O)[C@]1(C)O (some centres not stated)
inactive: Potency [1] | Potency [2] | Potency [3]

CCC12CCCN3CCc4c(n(c5ccccc45)C(O)C1)C32 (configuration not stated)
inactive: Potency [1] | Potency [2] | Potency [3]

CC1=C2CC(C)(C)CC2C(O)C2=C(C1)C(=O)OC2O (configuration not stated)
inactive: Potency [1] | Potency [2] | Potency [3]

O=C(O)c1ccncc1Nc1nn(CCN2CCC(F)(F)CC2)c2ccc(F)cc12
inactive: Potency [1] | Potency [2] | Potency [3]

CN(C)CC(c1ccc(O)cc1)C1(O)CCCCC1 (configuration not stated)
inactive: Potency [1] | Potency [2] | Potency [3]

C[C@]1(O)CC[C@@H]2C(C(=O)O)=CO[C@@H](O[C@@H]3O[C@H](CO)[C@@H](O)[C@H](O)[C@H]3O)[C@@H]21
inactive: Potency [1] | Potency [2] | Potency [3]

C[C@@H]1CCC2C(C)(C)[C@H](O)[C@H](O)C[C@]2(C)[C@@]12Cc1c(O)cc3c(c1O2)CN(CCCC(=O)O)C3=O (some centres not stated)
inactive: Potency [1] | Potency [2] | Potency [3]

C[C@H](O)C(O)(C(=O)OCc1ccccc1NC(=O)CCC(N)C(=O)O)[C@H](C)O (some centres not stated)
inactive: Potency [1] | Potency [2] | Potency [3]

CC1(C)CC[C@]2(C(=O)O[C@@H]3O[C@H](CO)[C@@H](O)[C@H](O)[C@H]3O)CC[C@]3(C)C(=CCC4[C@@]5(C)C[C@@H](O)[C@H](O)[C@@](C)(CO)C5[C@H](O)C[C@]43C)C2[C@@H]1O (some centres not stated)
inactive: Potency [1] | Potency [2] | Potency [3]

C[C@@H]1O[C@@H](OC[C@H]2O[C@@H](OCc3ccccc3)[C@H](O)[C@@H](O)[C@@H]2O)[C@H](O)[C@H](O)[C@H]1O
inactive: Potency [1] | Potency [2] | Potency [3]

C/C(=C\CCC1(C)C2CC3C(C2)C31C)C(=O)O (configuration not stated)
inactive: Potency [1] | Potency [2] | Potency [3]

CCC1=C(C)C(=O)C(C)CC12C(=O)CCC2C(=O)O (configuration not stated)
inactive: Potency [1] | Potency [2] | Potency [3]

OC[C@@]1(O)CO[C@@H](OC[C@H]2O[C@@H](Oc3ccccc3)[C@H](O)[C@@H](O)[C@@H]2O)[C@@H]1O
inactive: Potency [1] | Potency [2] | Potency [3]

CC(=O)c1c(C)cccc1O[C@@H]1O[C@H](CO)[C@@H](O)[C@H](O)[C@H]1O
inactive: Potency [1] | Potency [2] | Potency [3]

OC[C@@]1(O)CO[C@H](OC[C@H]2O[C@@H](OCCc3ccccc3)[C@H](O)[C@@H](O)[C@@H]2O)[C@@H]1O
inactive: Potency [1] | Potency [2] | Potency [3]

COc1ccc(/C=C/C(=O)N2CCCC2)cc1
inactive: Potency [1] | Potency [2] | Potency [3]

CC1CC=C2C1CC1(O)C(=O)CC2(C)C1(C)CO (configuration not stated)
inactive: Potency [1] | Potency [2] | Potency [3]

CC1=C2C(=O)C=C(CO[C@@H]3O[C@H](CO)[C@@H](O)[C@H](O)[C@H]3O)[C@@H]2[C@H]2OC(=O)[C@H](C)[C@@H]2CC1
inactive: Potency [1] | Potency [2] | Potency [3]

COc1cc(O)cc2c1C(=O)OC(C)C2 (configuration not stated)
inactive: Potency [1] | Potency [2] | Potency [3]

CC1CC(O)/C=C/C(O)/C=C\C(=O)O1 (configuration not stated)
inactive: Potency [1] | Potency [2] | Potency [3]

C/C=C(\C)C(=O)OC[C@H]1O[C@@H](O[C@H]2[C@@H](O[C@H]3O[C@H](COC(=O)/C(C)=C/C)[C@@H](O)[C@H](O)[C@H]3O[C@@H]3O[C@H](CO)[C@@H](O)[C@H](OC(=O)/C(C)=C/C)[C@H]3O)O[C@H](COC(=O)/C(C)=C/C)[C@@H](O)[C@@H]2O)[C@H](O)[C@@H](O)[C@@H]1O
inactive: Potency [1] | activity change, negative = viability loss [2] -4.56% [at 9.23 µM] | activity change, negative = cell killing [3] -10.6% [at 9.23 µM]

CC/C=C\C(O)C(O)C1=C(C)C(=O)C2(O1)C(=O)NC(OC)(C(=O)c1ccccc1)C2O (configuration not stated)
inactive: Potency [1] | Potency [2] | Potency [3]

C=C1CC[C@]2(C(=O)O[C@@H]3O[C@H](CO)[C@@H](O)[C@H](O)[C@H]3O)CC[C@]3(C)C(=CCC4[C@@]5(C)C[C@H](O)[C@@H](O[C@@H]6O[C@H](C(=O)O)[C@@H](O)[C@H](O)[C@H]6O)[C@](C)(C=O)C5CC[C@]43C)C2C1 (some centres not stated)
inactive: Potency [1] | activity change, negative = viability loss [2] -1.03% [at 9.23 µM] | activity change, negative = cell killing [3] -2.63% [at 9.23 µM]

CCCO[C@@H]1O[C@H](CO)[C@@H](O)[C@H](O)[C@H]1O[C@@H]1OC[C@@H](O)[C@H](O)[C@H]1O
inactive: Potency [1] | Potency [2] | Potency [3]

C/C=C1/[C@H](O[C@@H]2O[C@H](CO)[C@@H](O)[C@H](O)[C@H]2O)OC=C(C(=O)OC)[C@H]1CC(=O)OCCc1ccc(OC(=O)C[C@@H]2C(C(=O)OC)=CO[C@@H](O[C@@H]3O[C@H](CO)[C@@H](O)[C@H](O)[C@H]3O)/C2=C/C)cc1
inactive: Potency [1] | activity change, negative = viability loss [2] -12% [at 9.23 µM] | activity change, negative = cell killing [3] -15% [at 9.23 µM]
